Laboratory results: PubChem BioAssay AID2501 (Southern Research Specialized Biocontainment Screening …, 2010)
Among all 2,200 compounds or so, about 1,200 (55%) were called active. Cut-off not given; nearly all actives show IC50 up to about 92 µM. So high a share suggests a set chosen from earlier hits. The list shows a part of the results.

Assay: counter assay for TAg ATPase ADP read-out – biochemical, ADP-Hunter, fluorescence, counter-screen (AID 2501);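 further: purified T antigen ATPase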;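 on inhibition: 0% = enzyme with vehicle and 100% = reference inhibitor wells; higher means more inhibition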
Details: series mostly up to 100 µM; inhibition: at the top concentration

| SMILES | inhibition | IC50 |
| --- | --- | --- |
| O=C1c2ccccc2S(=O)(=O)c2cc(C(=O)N3CCC(N4CCCC4)CC3)ccc21 | -33.2% (inactive) |  |
| O=C(CSc1nnc(CNC(=O)c2ccco2)o1)Nc1ccccc1C(F)(F)F | -0.42% (inactive) |  |
| O=C1CC(=O)N(Cc2ccco2)C(=S)N1 | 20.9% (inactive) |  |
| CCN(CC)c1ccc(-c2nc3cnccn3c2NC2CCCC2)cc1 |  | 12.1 µM (active) |
| CCC[n+]1c2ccccc2cc2ccccc21 | -11.8% (inactive) |  |
| CCOc1cc(NC2CS(=O)(=O)CC2O)c(OCC)cc1NC(=O)c1ccccc1 (stereo not given) |  | 4.18 µM (active) |
| O=C(c1cccc(-c2ccc(O)cc2)c1)N1CCOCC1 |  | 4.07 µM (active) |
| CCn1c2ccccc2c2nnc(SCC(=O)N(C)C3CCS(=O)(=O)C3)nc21 (stereo not given) | 0.82% (inactive) |  |
| COc1ccc(-c2cc(=Nc3c(C)n(C)n(-c4ccccc4)c3=O)c3ccccc3o2)cc1 | 25.9% (inactive) |  |
| CCCCN1C(=O)/C(=C(/C#N)C(N)=O)c2ccccc21 | 8.13% (inactive) |  |
| CCC(=O)NC(C)C(c1cccs1)N1CCN(c2ccccc2)CC1 (stereo not given) | 1.69% (inactive) |  |
| COc1ccc2c(c1)-c1nc(/N=C/c3ccc(O)c(OC)c3)sc1CC2 |  | 3.97 µM (active) |
| COc1ccc(CC(=O)n2[nH]c(=O)ccc2=O)cc1OC | -3.65% (inactive) |  |
| Cc1cccc(N=Nc2c(C)[nH]n(-c3ccccc3)c2=O)c1 | 3.15% (inactive) |  |
| O=C(c1ccc2ncsc2c1)N1CCN(c2ccc(O)cc2)CC1 |  | 3.9 µM (active) |
| CCN=c1scc(C)n1/N=C/c1cc(Br)c(O)c(OC)c1 |  | 14.6 µM (active) |
| COc1cc(/C=N/N2C(=O)C3C4C=CC(CC4)C3C2=O)ccc1O (stereo not given) |  | 5.67 µM (active) |
| CNC(=O)COc1ccc(C=O)cc1OC | 1.48% (inactive) |  |
| COc1ccc(N2CCC(CNC(=O)Nc3ccccc3)C2)cc1 (stereo not given) |  | 8.01 µM (active) |
| O=c1[nH]c2cc3c(cc2cc1C(c1nnnn1CC1CCCO1)N1CCCCCC1)OCCO3 (stereo not given) | -71.6% (inactive) |  |
| O=c1[nH]ncc(N/N=C\c2ccc(O)cc2O)c1Cl |  | 6.23 µM (active) |
| O=C1/C(=C/C=C/c2ccco2)SC(=S)N1NS(=O)(=O)c1ccccc1 | 22.8% [at 12.5 µM] (inactive) |  |

| SMILES | inhibition | IC50 |
| --- | --- | --- |
| CN(C(=S)Nc1cccnc1)c1ccc(O)cc1 |  | 40.6 µM (active) |
| CC(C)(C)NC(=O)COC(=O)c1cc(F)c(F)cc1Cl | 0.35% (inactive) |  |
| CCCCCCN=C(C)c1ccccc1O | -32.1% (inactive) |  |
| CN(C)c1ccc(N=c2sc3ccccc3n2C)cc1 |  | 7.65 µM (active) |
| Cc1cc2c(Nc3ccc(O)cc3)ncnc2s1 |  | 3.61 µM (active) |
| Nc1nc2ccc(S(=O)(=O)N3CCCCC3)cc2s1 | -1.74% (inactive) |  |
| COCC(C)NC(=O)c1cccc([N+](=O)[O-])c1 (stereo not given) | -5.06% (inactive) |  |
| CCOC(=O)C1=C(O)/C(=C\c2ccc(O)c(OCC)c2)N=C1C |  | 9.47 µM (active) |
| O=C(CSc1nc2ccccc2o1)N/N=C/c1ccc(O)c(O)c1 |  | 7.74 µM (active) |
| C=CCN1CCN(C(=O)c2c(-c3ccccc3)noc2C)CC1 | -17.8% (inactive) |  |
| NC(=O)/C(=C/c1ccco1)C(N)=S | 23.5% (inactive) |  |
| COc1cc(/C=N/N=C2/C(=O)Nc3ccccc32)cc(OC)c1O |  | 5.67 µM (active) |
| Nc1ccc2c(c1)-c1ccccc1S(=O)(=O)N2 |  | 2.89 µM (active) |
| N=C1/C(=C\c2ccc(-c3cccc(C(=O)O)c3)o2)C(=O)N=C2SC=C(c3ccccc3)N12 | -15.1% (inactive) |  |
| COc1ccc(C2C3=C(N=C4SCC(=O)N42)c2ccccc2CC3)cc1 (stereo not given) | 1.79% (inactive) |  |
| COc1cc(/C=N/Nc2nc3ccccc3[nH]c2=O)ccc1O |  | 8.65 µM (active) |
| CC1=C(C#N)C(=O)NC(=O)/C1=C/c1ccc(-c2ccc(S(N)(=O)=O)cc2)o1 | 9.01% (inactive) |  |
| CCOc1ccc(N2Nc3n[nH]c(N)c3N2)cc1 |  | 5.65 µM (active) |
| COc1cc([N+](=O)[O-])cc(/C=N/NC(=O)CC#N)c1O | -12.9% (inactive) |  |
| CC1(C)CC(=O)C=C(NCCc2ccccc2)C1 | -19.5% (inactive) |  |
| CC(/C=N/n1c(-c2n[nH]c3c2CCC3)n[nH]c1=S)=C\c1ccco1 |  | 49 µM (active) |
| COc1cccc(CNc2ccc3[nH]c(=O)[nH]c3c2)c1OCc1ccccc1 |  | 3.98 µM (active) |

| SMILES | inhibition | IC50 |
| --- | --- | --- |
| COC(=O)CN1C(=O)[C@@H]2[C@H](C1=O)[C@@H]1CC(C(=O)OC)=C[C@@H](C(=O)OC)[C@@H]3C1=C(C(=O)[C@]3(C)NC(=O)c1ccccc1)[C@@H]2C | 25.3% (inactive) |  |
| O=C1CC(c2ccccc2)c2cccc(F)c21 (stereo not given) | -11.6% (inactive) |  |
| NC(=O)c1ccsc1NC(=O)C1CCN(S(=O)(=O)c2cccs2)CC1 | 2.13% (inactive) |  |
| CC(=O)c1sc2nsc(SCCN3CCOCC3)c2c1N |  | 21.3 µM (active) |
| O=C(N/N=C/C=C\c1ccco1)c1ccccn1 | -15.2% (inactive) |  |
| COc1ccc(N=c2scc(C)n2CCCN2CCCC2=O)cc1 |  | 6.36 µM (active) |
| COc1ccc(NC2CCCN(Cc3cccc4cnccc34)C2)cc1OC (stereo not given) |  | 8.39 µM (active) |
| CCSc1nc2ccccc2n1CC(=O)OC | 28.2% (inactive) |  |
| CCc1cc2c(Nc3ccc(O)cc3)nc(C)nc2s1 |  | 4.69 µM (active) |
| O=C1OC2(c3ccccc31)c1cc(I)c(O)c(I)c1Oc1c2cc(I)c(O)c1I | -22.2% (inactive) |  |
| COc1cc(C(=O)Nc2ccc(O)cc2)ccc1OC(C)=O |  | 3.55 µM (active) |
| NNC(=O)c1cc(-c2ccccc2)sc1N |  | 8.67 µM (active) |
| COc1cc(/C=C2\SC(=S)N(NS(=O)(=O)c3ccc(C)cc3)C2=O)ccc1O |  | 8.48 µM (active) |
| O=C(NCc1ccc(F)cc1)C(=O)NCC1OCCN1S(=O)(=O)c1cccs1 (stereo not given) | -39.5% (inactive) |  |
| O=S(=O)(Nc1c(O)ccc2ccccc12)c1ccc(F)cc1 | -3.43% (inactive) |  |
| C=C(C)C(=O)O[C@H]1C/C(C)=C\C(=O)/C=C(\C)[C@H](O)[C@@H]2OC(=O)C(=C)[C@@H]21 | -21.3% (inactive) |  |
| Cc1ccc(Cn2c(=S)[nH]c3ccc(N4CCOCC4)cc3c2=O)o1 | 9.7% (inactive) |  |
| O=C1CSC(=S)N1/N=C/c1ccc(O)c([N+](=O)[O-])c1 | 6.19% [at 50 µM] (inactive) |  |
| CC/C(=N\NC(=O)CCC(=O)NCc1ccccc1)c1ccc(O)cc1 |  | 9.43 µM (active) |
| CCOc1cc(/C=N/NC(=O)CCc2n[nH]c(=O)[nH]c2=O)ccc1O |  | 9.46 µM (active) |
| O=C(O)c1cc(-c2ccco2)nc2ccc(Br)cc12 | 13.5% (inactive) |  |
